ROMK primary: ROMK potassium channel modulators, primary screen, cell-based, thallium flux, MLSMR library | AID 1918, 2009 | B-score at 10 µM | Tet-inducible ROMK, thallium flux fluorescence; actives lie on both sides | actives 2% (n = 130,000) | ATP-sensitive inward rectifier potassium channel 1 (Homo sapiens), P48048;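 active = signal ratio slope over the read window, or its plate-corrected B-score, at least 3 SD from the plate mean, either direction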;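 note: B-score of the F/F0 ratio slope over 7 to 12 s after thallium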
Target sequence (P48048 whole entry, looked up): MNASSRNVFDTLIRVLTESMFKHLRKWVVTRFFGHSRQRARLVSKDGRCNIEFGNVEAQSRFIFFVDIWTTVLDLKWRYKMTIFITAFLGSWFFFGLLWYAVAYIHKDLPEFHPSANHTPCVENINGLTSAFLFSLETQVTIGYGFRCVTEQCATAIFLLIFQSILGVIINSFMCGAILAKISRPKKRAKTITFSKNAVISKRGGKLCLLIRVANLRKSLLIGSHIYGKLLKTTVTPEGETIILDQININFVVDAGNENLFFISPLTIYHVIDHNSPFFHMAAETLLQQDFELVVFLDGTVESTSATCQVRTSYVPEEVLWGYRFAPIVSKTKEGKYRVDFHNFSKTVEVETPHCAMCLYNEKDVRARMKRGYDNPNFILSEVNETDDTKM
Arbovirus inh: antivirals against arbovirus infection, primary screen, cell-based, full library, 10K replicate subset. arbovirus infection cell-based antiviral screen. inhibition, % at 10 µM. actives 0.37% (n = 200,000); in the data active = inhibition above about 30%
WT yeast gro inh: growth inhibition of WT strain, primary screen, mitochondrial fusion inhibitor project, WT and mutant strains, chemical genetic | mitochondrial fusion phenotypic screen | inhibition, % at 10 µM | actives 2.1% (n = 190,000) | AID 1362, 2008; in the data active = inhibition above about 58%; tested in S. cerevisiae
PERK inhibitor: block of dimerizer-induced PERK translation repression, primary screen, PERK inhibitor project, CHO PERK-DD cells, SEAP luminescence, HTS; actives 0.17% (n = 220,000); CHO PERK-DD fusion, SEAP luminescence translation reporter; inhibition, % at 5.6 µM; Eukaryotic translation initiation factor 2-alpha kinase 3 (Homo sapiens), Q9NZJ5;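 active = inhibition above the mean inhibition of all tested compounds plus 3 SD, set separately per screening campaign, cut at about 2.9% in these data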;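 note: PERK kinase domain activated by AP20187 dimerizer at 100 nM; 0% = DMSO with dimerizer and 100% = rapamycin at 8.4 µM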
* hit, by the source's call; . = no result shown. Hits are enriched below; roughly 3.3% of the tested compounds scored in any of these assays.

SMILES	ROMK primary	Arbovirus inh	WT yeast gro inh	PERK inhibitor
Cc1cc(N/N=C/c2cccc(Cl)c2)nc(NCc2ccccc2)n1	.	-40.5	82.1*	-0.7
FC(F)(F)Oc1ccc(NC(=S)NCCCN2CCOCC2)cc1	0.0731	10.9	-13.5	0.9
COc1ccc(C2CC(c3ccccc3)=NN2C(=O)COC(=O)C2CC2)cc1 (centres undefined)	-0.0166	-1.9	13.3	0.0
Oc1c(Cl)cc(Cl)cc1/C=C/c1ccc2cccc(O)c2n1	-0.514	12.6	51.4	0.2
Cc1ccc(NC(=O)CCC(=O)OCC(=O)c2ccc(Oc3ccc([N+](=O)[O-])cc3)cc2)cc1C	0.244	5.0	66.5*	1.4
CCCCN(CCCC)c1ncnc2nc[nH]c12	0.998	19.2	78.4*	-0.3
Cc1ccc(NC(=O)C(OC(=O)c2ccc(F)cc2)c2ccccc2)cc1Cl (centres undefined)	.	-6.0	-10.1	0.4
O=C(O)c1ccccc1C(=O)N1CCN(c2cccc(Cl)c2)CC1	-0.0628	8.3	7.9	0.7
Oc1ccccc1-c1cc(C(F)(F)C(F)F)nc(-c2ccccc2)n1	.	-2.7	-13.7	3.0*
COc1ccc(-n2nc(C(=O)Nc3nc4ccc(OC)cc4s3)c3ccccc3c2=O)c(OC)c1	.	-15.6	18.2	0.9
CC(C)CCn1c(=O)c2ccccc2n2c(CN3C(=O)NC4(CCC(C)CC4)C3=O)nnc12 (centres undefined)	4.03*	-16.4	15.9	-1.1
O=C(COc1ccccc1)NNC(=S)NC(=O)c1ccccc1	2.19	-15.6	32.0	0.5
O=c1cc(-c2ccccc2)[nH][nH]1	1.61	-5.8	-24.3	0.1
c1ccc(NCc2nc3ccccc3n2CCOc2ccccc2)cc1	-0.493	15.7	77.2*	-0.1
O=C(COc1ccc([N+](=O)[O-])cc1)NNC(=S)NC(=O)c1ccc(Br)cc1	-1.55	8.5	70.1*	1.5
COc1cccc(/C=C/C(=O)OCC(=O)Nc2ccc(Cl)cn2)c1	-0.665	13.3	5.9	1.9
CCOC(=O)c1cnc2ccc(OC)cc2c1Nc1ccc2c(c1)OCCO2	.	20.3	76.6*	-1.0
O=C(CN1CCSCC1)N/N=C/c1cccc(Cl)c1	-0.853	-1.5	16.7	0.7
COC(CNC(=O)c1cc(-c2ccncc2)nc2ccc(S(=O)(=O)N3CCOCC3)cc12)OC	0.141	0.6	0.5	0.3
O=C1C(Cc2ccc(O)cc2)NC(=S)N1c1ccccc1 (centres undefined)	.	-2.9	-23.6	3.0*
O=C(NC(=S)N1CCN(Cc2ccc3c(c2)OCO3)CC1)c1cccc(Br)c1	4.89*	0.1	60.5*	0.0
Cc1cc(C)n2c(SCC(=O)Nc3cc(C)on3)nnc2n1	.	7.5	6.8	1.5
Cc1cccc(CSc2nnc(-c3ccco3)o2)c1	-0.904	-15.6	33.1	0.2
CN(c1ccccc1)S(=O)(=O)c1ccc(C(=O)Nc2nnc(-c3ccc(F)cc3)o2)cc1	.	-11.8	46.0	2.1
Cc1sc(NC(=O)c2ccccc2)c(C(c2ccccn2)N2CCN(CCO)CC2)c1C (centres undefined)	.	-6.7	8.6	-0.7
SMILES	ROMK primary	Arbovirus inh	WT yeast gro inh	PERK inhibitor
Clc1ccc(-c2nnc(NCc3ccccc3)c3ccccc23)cc1	.	8.1	73.4*	0.2
Cc1nn(-c2ccccc2)c2nc(C(F)(F)F)[nH]c(=O)c12	.	37.2*	-19.7	1.7
Cc1nn(-c2cc(C(F)(F)F)ccc2Cl)c2nc(C(Cl)(Cl)Cl)[nH]c(=O)c12	.	.	.	1.2
CC(C)(C)c1ccc(C(=O)NC(=S)NCC2CCCO2)cc1 (centres undefined)	-1.55	40.4*	14.7	0.4
CCc1ccc(C(C(=O)NCc2ccc(OC)cc2)N(CCOC)C(=O)Cc2cccs2)cc1 (centres undefined)	.	-14.1	-1.1	0.6
COc1ccc(C(=O)C(CN2CCOCC2)c2ccccc2)cc1F (centres undefined)	-0.972	-42.3	61.4*	-0.8
CCCc1nc2cc(CC(=O)OC)ccc2o1	.	-3.2	-57.0	3.1*
Fc1ccccc1Cc1noc(CN(Cc2ccccn2)CC2CCCO2)n1 (centres undefined)	0.133	2.1	17.1	0.6
CCCCC(=O)Nc1ccc(NC(=O)c2ccc([N+](=O)[O-])cc2)cc1OC	0.28	-1.3	4.7	1.0
CCCn1c(N2CCC(Cc3ccccc3)CC2)nc2c1c(=O)[nH]c(=O)n2C	0.143	5.1	67.6*	-1.4
CC1C(c2ccccc2)N(C)C(c2ccccc2)C(C)C1(O)C#Cc1ccccc1 (centres undefined)	.	-44.3	75.2*	0.5
Cc1ccc(Cl)cc1N1CCN(Cc2nnnn2C2CCCCC2)CC1	-0.839	-32.6	73.5*	0.4
Cn1cnnc1SCC(=O)Nc1cccc(S(=O)(=O)N2CCOCC2)c1	0.918	-0.4	12.1	2.3
CCO/N=C(/C)c1c(O)c(C)c(-c2ccccc2)n(-c2ccccc2)c1=O	0.147	2.2	-9.4	0.9
Cc1ccc(-c2nc(CSc3nc4ccccc4c(=O)n3C)cs2)cc1	.	8.5	15.1	0.7
CC1CCc2c(sc(NC(=O)c3ccccc3C(=O)O)c2C#N)C1 (centres undefined)	.	59.1*	15.8	0.7

High-throughput results from PubChem BioAssay.
